mIDH1 inhibitor: inhibitors of human mutant IDH1 R132H | IDH1-R132H enzyme, NADPH consumption, diaphorase/resazurin fluorescence | 0.093% of 390,000 active | O75874 | Potency, µM (highest dose often 76.6 µM), for inactives: at the highest dose activity change, negative = inhibition, hits mostly inhibitors; also: % is scaled to controls: 0 for no effect and ±100 for the full control effect; nearly all actives have a fitted effect of over 65% in size
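IDH1-R132H (0.5 ug/mL) preincubated 30 min with compound, then NADPH (0.016 mM) and alpha-KG (2 mM) added; 80 min at RT, pH 7.5. Remaining NADPH coupled via diaphorase/resazurin to fluorescence (540/590 nm); concentration-response curves normalized to no-enzyme control.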
rTrxR1 inhibitor: rat TrxR1 inhibition; O89049; recombinant rTrxR1, NADPH fluorescence consumption, selenite substrate; Potency, µM (doses to about 114 µM), for inactives: at the top dose activity change, negative = inhibition, hits mostly inhibitors; 1% of 390,000 active; AID 588453; also: % is scaled to controls: 0 for no effect and ±100 for the full control effect; nearly all actives have a fitted effect of over 65% in size
Target sequence (O89049 whole entry, looked up): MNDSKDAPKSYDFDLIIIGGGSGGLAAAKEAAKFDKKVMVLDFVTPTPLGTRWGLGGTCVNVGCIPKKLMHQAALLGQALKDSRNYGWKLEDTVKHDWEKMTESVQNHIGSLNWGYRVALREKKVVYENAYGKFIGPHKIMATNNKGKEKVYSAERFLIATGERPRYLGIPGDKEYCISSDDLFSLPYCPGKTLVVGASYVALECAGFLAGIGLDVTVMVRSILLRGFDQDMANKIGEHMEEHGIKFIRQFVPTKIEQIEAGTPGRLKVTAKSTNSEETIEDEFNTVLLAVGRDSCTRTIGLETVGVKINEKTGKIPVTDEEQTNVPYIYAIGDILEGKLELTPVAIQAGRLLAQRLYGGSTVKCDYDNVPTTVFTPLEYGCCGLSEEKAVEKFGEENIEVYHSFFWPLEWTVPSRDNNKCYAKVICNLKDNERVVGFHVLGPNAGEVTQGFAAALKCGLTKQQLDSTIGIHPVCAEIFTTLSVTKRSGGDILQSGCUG
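Rat TrxR1 (90 nM in the dispensed reagent) was pre-reduced with 400 uM NADPH for 5 min at room temperature, then incubated with compound for 15 min. After 400 uM selenite was added, NADPH fluorescence (Ex 340/Em 450 nm) was followed for 8 min.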
TrxR1 substrate: rat thioredoxin reductase 1 substrate activity; O89049; purified TrxR1 substrate turnover, NADPH consumption readout; Potency, µM (titrated, usually from 114 µM), inactives show at the top dose activity change, negative = substrate turnover; 0.01% of 390,000 active; AID 588456; also: % is scaled to controls: 0 for no effect and ±100 for the full control effect; nearly all actives have a fitted effect of over 50% in size
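Rat TrxR1, dispensed at 90 nM, was prereduced with 400 uM NADPH (final) for 5 min at ~22 deg C, then incubated with compound 15 min before 400 uM selenite. A first-read NADPH fluorescence drop versus no-compound background flagged substrates.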
Nrf2 inh: inhibitors of Nrf2 signaling; A549 ARE-Fluc reporter, luciferase luminescence, 18-24 h; Potency, µM (top dose mostly 46 µM), without a hit: at the highest dose activity change, negative = inhibition, hits mostly inhibitors; 2.1% of 360,000 active; also: % is scaled to controls: 0 for no effect and ±100 for the full control effect; nearly all actives have a fitted effect of over 60% in size
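Nrf2 activity is the BugLite luminescence, read 15 min after reagent at room temperature, following CellTiter-Fluor cytotoxicity readout (30 min, 37C). Compound titrations were applied for 18-24 h to 5000 A549 ARE_Fluc cells/well in 5% FBS OPTI-MEM.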
Mito fusion yeast: inhibitors of mitochondrial division or activators of mitochondrial fusion. 0.23% of 320,000 active. S. cerevisiae fusion-defective mutant growth rescue, CellTiterGlo 48 h. Potency, µM (series often up to 46.1 µM), for inactives: at the highest dose growth rescue (activation), actives largely listed as activators; also: % of control where 0% means no effect; nearly all actives have a fitted effect of over 45% in size
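Temperature-sensitive fusion-defective S. cerevisiae (e.g. fzo1-1, mgm1-5) were grown with compound in YPEG medium (3% ethanol, 3% glycerol) for 48 hours at 37C. Growth rescue was measured as viability by CellTiterGlo luminescence after 10 minutes at ambient.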
A549 tox: kills or reduces viability of A549 cells in Nrf2 counter-screen | AID 504648 | Potency, µM (titrated, usually from 46 µM), for the others: top-dose activity change, negative = cytotoxicity, usual class: inhibitors | A549 ARE-Fluc cells, CellTiter-Fluor viability, 18-24 h | 0.16% of 390,000 active; also: % is scaled to controls: 0 for no effect and ±100 for the full control effect
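A549 ARE_Fluc cells in 5% FBS OPTI-MEM were exposed to compounds in concentration-response for 18-24 h at 37 deg C. Viability was read by CellTiter-Fluor fluorescence (Ex 405/Em 525) after 30 min, before the luciferase read.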
Numbers without * were called inactive; ? = inconclusive; / = not tested or not shown; ! = not confirmed by another sample; [ ] = remark or other dose. A selection: hits, their analogues and other compounds. The true share with any hit is near 3.1%. Calls follow the shape of the dose curve; as a rule, active = well fitted curve in the direction sought with a large enough effect; inconclusive = small, poorly fitted or top-dose-only effect, or another doubt; inactive = no such curve, though single readings can be large; an effect the other way counts as inactive or inconclusive. Potency is read from the fitted curve at half-maximal effect.

SMILES	mIDH1 inhibitor	rTrxR1 inhibitor	TrxR1 substrate	Nrf2 inh	Mito fusion yeast	A549 tox
Cc1cccc(OCC(=O)Nc2ccc(N3CCN(C(=O)c4ccco4)CC3)cc2)c1	7%	7%[57.1 µM]	6%[57.1 µM]	21µM*	2%	-6%
CCc1nc(-c2cc(S(=O)(=O)N3CCN(c4ccccc4)CC3)ccc2OC)no1	-10%	12%	4%	46%	/	0%
Cc1ccc(NC(=O)Cn2cc(C(F)(F)F)cc(Cl)c2=O)cc1S(=O)(=O)N1CCCCC1	0%	10%	-3%	23µM*	-8%	-13%
C[C@@H]1C[C@H]2[C@@H]3C[C@H](F)C4=CC(=O)C=C[C@]4(C)[C@@]3(F)[C@@H](O)C[C@]2(C)[C@@]1(O)C(=O)COC(=O)C(C)(C)C	10%	37%	9%	0.052µM*	-1%	1%
COc1ccc(C2NC(=O)NC(C)=C2C(=O)Nc2cc(C)cc(C)c2)c(OC)c1 (stereo not drawn)	-10%	9%	4%	-11%	/	-1%
COc1ccc(CNC(=O)C[C@H]2C[C@H](C(=O)N3CCOCC3)[C@@]3(CCC4CCCC4)c4[nH]c5cc(-c6ccco6)ccc5c4CCN3C2=O)cc1OC	-7%	5%	5%	23µM*	/	-29%
Cc1nn(-c2ccccc2)c(C)c1/C=N/NC(=O)c1cc(-c2ccc(Cl)s2)[nH]n1	0%	6%[57.1 µM]	2%[57.1 µM]	10µM*	20%	-8%
COC1C=COC2(C)Oc3c(C)c(O)c4c(O)c(c(CN5CCN(C)CC5)c(O)c4c3C2=O)NC(=O)C(C)=CC=CC(C)C(O)C(C)C(O)C(C)C(OC(C)=O)C1C (stereo not drawn)	0%	9%[11.4 µM]	2%[11.4 µM]	-9%	/	-16%
Cc1ccc(/C=C2\SC(=S)N(C3CCS(=O)(=O)C3)C2=O)o1 (stereo not drawn)	-5%	16µM*	-18%	?	-7%	?
Cc1ccc(C(C)C)c(OCC(=O)Nc2cccc(NC(=O)c3ccco3)c2)c1	0%	-3%	-8%	-12%	/	4%
CC(C)CCn1c(-c2nonc2N)nc2ccccc21	3%	-5%	-5%	?	-1%	-13%
Cc1cccc(NS(=O)(=O)c2ccc(NC(=O)N3CCCC3)cc2)c1	-5%	23%[57.1 µM]	-2%[57.1 µM]	/	/	5%
Nc1ccc2cccnc2c1	/	7%	-5%	/	/	/
CC1(C)Nc2cccc3c(N=Nc4ccc(N=Nc5ccccc5)c5ccccc45)ccc(c23)N1	/	3%	-2%	/	/	/
COc1ccc(SN=C2C(C)=CC(=O)C=C2C)cc1	12%	2%[57.1 µM]	-9%[57.1 µM]	?	10%	1%
CCOc1ccc(C2c3[nH]c4ccccc4c3CCN2C(=O)CCc2ccccc2)cc1 (stereo not drawn)	9%	24%[57.1 µM]	6%[57.1 µM]	/	/	5%
O=C(c1cccc(F)c1)N1CCN(c2cc(N3CCCCC3)c(F)cc2[N+](=O)[O-])CC1	0%	5%	-9%	21µM*	13%	?
Cc1ccc(C)c(CN2C(=O)c3ccccc3S(=O)c3ccc(C(=O)N(C)Cc4ccccc4)cc32)c1 (stereo not drawn)	3%	29%	-3%	21µM*	/	-26%
COc1cc(NS(=O)(=O)c2ccc(NC(=S)NC(=O)/C=C/c3ccc(OC)c(OC)c3)cc2)ncn1	?	-8%[57.1 µM]	-9%[57.1 µM]	-12%	-3%	2%
Cc1ccc(S(=O)(=O)N2[C@@H](c3ccc(C(C)(C)C)cc3)C(C(=O)O)=CC[C@H]2c2ccc3c(c2)OCO3)cc1	-7%	-3%	-6%	23µM*	/	-21%
Cc1cc(C)cc(C(=O)Nc2ccc(NC(=O)c3cccs3)cc2)c1	3%	-11%	-2%	18µM*	2%	?
COc1ccccc1CN1CC(C(=O)N(C)Cc2ccc(C)o2)CCC1=O (stereo not drawn)	-3%	35µM*	7%	24%	-12%	0%
CCCC(=O)C1=C(O)C(c2cccc(Oc3ccccc3)c2)CCC1=O (stereo not drawn)	-6%	-9%	-3%	18µM*	-14%	?
COc1ccc(CNc2oc(-c3ccc(COc4ccccc4C)o3)nc2C#N)cc1	-5%	17%	17%	21µM*	/	0%
CCOc1ccc(Nc2c(S(=O)(=O)c3ccccc3)cnc3ccc(F)cc23)cc1	-14%	0%	-9%	-91%	/	-14%
SMILES	mIDH1 inhibitor	rTrxR1 inhibitor	TrxR1 substrate	Nrf2 inh	Mito fusion yeast	A549 tox
COc1ccccc1N1C(=O)N(C(C)=O)C2C1Nc1ccccc1N2C (stereo not drawn)	10%	-15%	11%	?	-2%	12µM*
N=c1c2c(n(Cc3ccc(Cl)cc3)c3c1CCC3)CCC2	8%	21%[57.1 µM]	5%[57.1 µM]	?	6%	-4%
Cc1cc(NC(=O)COC(=O)c2cc([N+](=O)[O-])ccc2N2CCOCC2)ccc1Br	3%	7%[57.1 µM]	0%[57.1 µM]	18µM*	7%	?
CN(Cc1cccs1)c1ncnc2ccc(-c3ccc4cn(C)nc4c3)cc12	/	/	/	-6%	/	1%
COc1ccc(C2c3cc(OC)c(OC)cc3CC(=O)N2c2cccc(C#N)c2)cc1 (stereo not drawn)	-24%	12%	-3%	7%	/	-1%
CN(Cc1cccc(Cl)c1Cl)C(=O)c1cccc(S(=O)(=O)N2CCN(Cc3ccccc3)CC2)c1	7%	-5%	-10%	13µM*	-13%	-16%
O=C(Cc1ccccc1)Nc1ncnc2c1C(c1ccccc1)c1c(ccc3ccccc13)O2 (stereo not drawn)	/	6%[57.1 µM]	7%[57.1 µM]	5.2µM*	/	?
COc1ccc(OC)c(NC(=O)c2csc(Cl)c2OC)c1	5%	27%	14%	10%	10µM*	8%
Oc1cc(O)c(CN2CCOCC2)cc1CN1CCOCC1	1%	11µM*	-4%	2%	/	-1%
Cc1ccc(-c2ccccc2NC(=O)CS(=O)CC(=O)Nc2ccc(C)c(Cl)c2)o1 (stereo not drawn)	-6%	3.5µM*	1%	-9%	6%	-1%
Cc1nc2cc(NS(=O)(=O)c3cccc4cccnc34)ccc2s1	19%	21%[57.1 µM]	-9%	26µM*	5%	1%
Brc1cccc(C2Nc3cccc4cccc(c34)N2)c1	-9%	56µM*	1%	7%	-1%	-7%
CCCCNC(=O)CSc1nc2n[nH]c(C)c2c(=N)n1-c1cccc(C)c1	-7%	19%[57.1 µM]	5%[57.1 µM]	/	/	-12%
CCOc1ccc(Cc2c(O)nc(SC)[nH]c2=O)cc1	2%	/	/	/	/	/
CCNC(=O)C1CCN(c2nc3ccccc3nc2C(F)(F)F)CC1	0%	0%[57.1 µM]	-5%[57.1 µM]	29%	/	1%
O=S(=O)(c1ccc(Br)cc1)N1CCN(S(=O)(=O)c2ccc3c(c2)OCCO3)CC1	/	/	/	16%	/	-3%
COC(=O)c1sc(N2C(=O)C(O)=C(C(=O)c3ccc(C)o3)C2c2ccco2)nc1C (stereo not drawn)	1%	?	-7%	3%	0%	-4%
Cc1cc(C)c(S(=O)(=O)NCCc2ccncc2)c(C)c1	0%	19%	7%	-28%	9%	-3%
CN(C)CCNC(=O)c1ccc(-n2c(-c3ccccc3)cc3c2CCCC3)cc1	19%	27%	3%	23µM*	/	0%
